The supplement of paper PMC11732987, “Enantioselective OTUD7B fragment discovery through chemoproteomics screening and high-throughput optimisation” (Communications Chemistry, 2025)

Columns and labels:
Test in all cases: log2 ratio of Biotin-Ahx-Ub-VS probe labelling (fragment/DMSO); higher = less target engagement (more negative = stronger competition), active = hit call of the paper (q ≤ 0.05, log2 ratio ≤ -1)
Conditions in all cases: compound concentration: 200 uM; treatment time: 3 h
[1] = target: T1, OTUD6B (UniProt Q8N6M0)
T1 sequence (whole entry): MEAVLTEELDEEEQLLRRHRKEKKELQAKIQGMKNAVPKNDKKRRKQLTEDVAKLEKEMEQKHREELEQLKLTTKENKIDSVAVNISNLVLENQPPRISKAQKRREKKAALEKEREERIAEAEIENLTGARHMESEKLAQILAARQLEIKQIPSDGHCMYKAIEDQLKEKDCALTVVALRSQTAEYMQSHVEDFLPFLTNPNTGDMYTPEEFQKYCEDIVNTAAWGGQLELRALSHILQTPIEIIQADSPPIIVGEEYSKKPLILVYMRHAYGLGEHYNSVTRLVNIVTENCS
Method in brief: (§1)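 Average log2 ratios of fragment over vehicle were obtained by unpaired t-test from global-median-normalised Spectronaut label-free quantities. Proteins with ≥2 unique peptides were included. HEK293T lysate (495 µg per sample) was treated in triplicate with fragment at 200 µM or vehicle for 3 h, then with Biotin-Ahx-Ub-VS at 0.5 µM final for 1 h, and labelled DUBs were NeutrAvidin-enriched and run by diaPASEF LC-MS/MS.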

[2] = target: T2, OTUD7B (UniProt Q6GQQ9)
T2 sequence (whole entry): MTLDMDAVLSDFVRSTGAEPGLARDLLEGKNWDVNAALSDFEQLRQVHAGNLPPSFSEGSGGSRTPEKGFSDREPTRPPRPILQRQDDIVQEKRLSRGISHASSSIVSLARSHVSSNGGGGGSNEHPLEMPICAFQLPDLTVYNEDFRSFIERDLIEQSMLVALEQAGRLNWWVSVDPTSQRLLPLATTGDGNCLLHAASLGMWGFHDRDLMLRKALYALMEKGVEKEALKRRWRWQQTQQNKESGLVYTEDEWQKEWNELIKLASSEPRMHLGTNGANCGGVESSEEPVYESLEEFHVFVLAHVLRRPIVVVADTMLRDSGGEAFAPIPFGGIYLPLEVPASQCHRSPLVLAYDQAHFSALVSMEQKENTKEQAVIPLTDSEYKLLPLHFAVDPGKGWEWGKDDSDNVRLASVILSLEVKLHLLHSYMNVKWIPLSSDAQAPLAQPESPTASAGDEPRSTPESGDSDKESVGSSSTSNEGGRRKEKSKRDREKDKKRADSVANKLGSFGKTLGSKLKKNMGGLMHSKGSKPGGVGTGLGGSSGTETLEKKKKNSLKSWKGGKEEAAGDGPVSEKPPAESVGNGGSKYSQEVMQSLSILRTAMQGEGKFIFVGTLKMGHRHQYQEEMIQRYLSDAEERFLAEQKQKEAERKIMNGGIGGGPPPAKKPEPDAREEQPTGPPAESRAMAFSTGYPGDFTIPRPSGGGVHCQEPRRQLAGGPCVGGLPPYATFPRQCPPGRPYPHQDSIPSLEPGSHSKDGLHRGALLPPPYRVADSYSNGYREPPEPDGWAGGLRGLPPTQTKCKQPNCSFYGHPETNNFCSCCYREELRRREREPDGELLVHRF
Method in brief: as §1

[3] = target: PRPF8 (UniProt Q6P2Q9)
Method in brief: as §1

[4] = target: T3, PSMD7 (UniProt P51665)
T3 sequence (whole entry): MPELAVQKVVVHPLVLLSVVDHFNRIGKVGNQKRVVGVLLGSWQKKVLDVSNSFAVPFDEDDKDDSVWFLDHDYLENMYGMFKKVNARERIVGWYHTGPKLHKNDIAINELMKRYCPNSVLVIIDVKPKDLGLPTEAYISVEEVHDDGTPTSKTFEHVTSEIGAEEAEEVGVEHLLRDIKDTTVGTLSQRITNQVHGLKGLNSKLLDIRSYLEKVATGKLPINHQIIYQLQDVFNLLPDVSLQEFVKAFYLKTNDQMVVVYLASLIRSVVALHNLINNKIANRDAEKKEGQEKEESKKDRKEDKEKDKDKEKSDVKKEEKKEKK
Method in brief: as §1

[5] = target: UCHL1 (UniProt P09936)
Method in brief: as §1

[6] = target: T4, UCHL3 (UniProt P15374)
T4 sequence (whole entry): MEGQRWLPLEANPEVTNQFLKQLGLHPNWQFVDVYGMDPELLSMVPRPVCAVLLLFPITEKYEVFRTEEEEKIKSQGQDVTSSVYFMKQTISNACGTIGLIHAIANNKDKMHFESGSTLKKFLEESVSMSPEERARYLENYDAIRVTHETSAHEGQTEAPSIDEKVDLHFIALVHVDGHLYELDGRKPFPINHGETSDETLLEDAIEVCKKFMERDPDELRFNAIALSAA
Method in brief: as §1

[7] = target: T5, UCHL5 (UniProt Q9Y5K5)
T5 sequence (whole entry): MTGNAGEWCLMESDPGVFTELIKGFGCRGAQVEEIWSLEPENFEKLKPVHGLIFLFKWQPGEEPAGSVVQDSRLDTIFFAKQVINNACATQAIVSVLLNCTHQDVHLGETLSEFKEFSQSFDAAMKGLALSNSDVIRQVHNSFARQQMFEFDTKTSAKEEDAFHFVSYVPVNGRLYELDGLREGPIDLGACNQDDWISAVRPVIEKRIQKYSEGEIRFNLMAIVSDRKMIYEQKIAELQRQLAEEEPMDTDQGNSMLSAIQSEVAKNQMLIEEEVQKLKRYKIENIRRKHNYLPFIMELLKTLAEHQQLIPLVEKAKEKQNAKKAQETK
Method in brief: as §1

[8] = target: USP10 (UniProt Q14694)
Method in brief: as §1

[9] = target: T6, USP15 (UniProt Q9Y4E8)
T6 sequence (whole entry): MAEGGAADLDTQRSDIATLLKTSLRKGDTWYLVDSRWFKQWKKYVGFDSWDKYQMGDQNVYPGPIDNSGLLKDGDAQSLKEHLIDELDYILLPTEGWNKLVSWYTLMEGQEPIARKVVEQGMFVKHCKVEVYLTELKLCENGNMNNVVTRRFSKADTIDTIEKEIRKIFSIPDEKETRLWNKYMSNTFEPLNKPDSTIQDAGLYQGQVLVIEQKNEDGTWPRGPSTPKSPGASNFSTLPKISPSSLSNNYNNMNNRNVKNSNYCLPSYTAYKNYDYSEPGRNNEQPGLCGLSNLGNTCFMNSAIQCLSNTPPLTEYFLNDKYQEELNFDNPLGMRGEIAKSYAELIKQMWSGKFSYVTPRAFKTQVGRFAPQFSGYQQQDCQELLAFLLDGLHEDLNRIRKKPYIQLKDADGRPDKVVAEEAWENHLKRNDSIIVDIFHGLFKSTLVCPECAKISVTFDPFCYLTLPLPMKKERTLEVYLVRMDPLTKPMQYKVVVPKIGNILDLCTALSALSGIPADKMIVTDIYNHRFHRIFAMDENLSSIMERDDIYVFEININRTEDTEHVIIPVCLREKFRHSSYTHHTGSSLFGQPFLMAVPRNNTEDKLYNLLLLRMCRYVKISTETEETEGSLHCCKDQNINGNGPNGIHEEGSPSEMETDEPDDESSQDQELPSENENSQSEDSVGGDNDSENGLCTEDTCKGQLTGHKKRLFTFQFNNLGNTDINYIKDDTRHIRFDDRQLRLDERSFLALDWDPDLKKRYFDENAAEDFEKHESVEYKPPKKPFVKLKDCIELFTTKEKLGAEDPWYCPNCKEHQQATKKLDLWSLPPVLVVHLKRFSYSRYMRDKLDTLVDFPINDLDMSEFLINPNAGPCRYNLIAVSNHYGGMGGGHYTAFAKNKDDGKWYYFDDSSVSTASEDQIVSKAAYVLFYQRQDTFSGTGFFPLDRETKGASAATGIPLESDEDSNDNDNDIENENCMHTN
Method in brief: as §1

[10] = target: USP16 (UniProt Q9Y5T5)
Method in brief: as §1

Measured: log2 ratio of Biotin-Ahx-Ub-VS probe labelling

Chain of USP10 (Q14694 whole entry): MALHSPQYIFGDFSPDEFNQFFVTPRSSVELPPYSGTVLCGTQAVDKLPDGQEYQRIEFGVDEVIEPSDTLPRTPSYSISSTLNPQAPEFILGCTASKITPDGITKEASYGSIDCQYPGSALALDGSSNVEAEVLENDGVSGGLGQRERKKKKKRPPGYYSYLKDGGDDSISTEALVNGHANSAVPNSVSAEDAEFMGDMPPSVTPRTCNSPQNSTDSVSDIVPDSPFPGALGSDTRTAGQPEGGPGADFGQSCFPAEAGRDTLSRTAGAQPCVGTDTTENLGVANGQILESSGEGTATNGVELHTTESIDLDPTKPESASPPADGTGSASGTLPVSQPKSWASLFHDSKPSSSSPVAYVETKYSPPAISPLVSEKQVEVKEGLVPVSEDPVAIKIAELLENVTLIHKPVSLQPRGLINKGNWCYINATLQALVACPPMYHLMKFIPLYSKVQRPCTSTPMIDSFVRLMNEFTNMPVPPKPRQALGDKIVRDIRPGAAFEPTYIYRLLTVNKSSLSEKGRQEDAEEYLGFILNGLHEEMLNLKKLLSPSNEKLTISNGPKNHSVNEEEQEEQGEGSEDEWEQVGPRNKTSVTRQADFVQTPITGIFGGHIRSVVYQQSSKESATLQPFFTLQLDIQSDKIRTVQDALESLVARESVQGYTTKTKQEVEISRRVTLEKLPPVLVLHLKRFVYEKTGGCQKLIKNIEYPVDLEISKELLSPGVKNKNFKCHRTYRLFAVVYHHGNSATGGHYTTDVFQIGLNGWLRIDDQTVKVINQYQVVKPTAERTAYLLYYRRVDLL
Chain of UCHL1 (P09936 whole entry, looked up): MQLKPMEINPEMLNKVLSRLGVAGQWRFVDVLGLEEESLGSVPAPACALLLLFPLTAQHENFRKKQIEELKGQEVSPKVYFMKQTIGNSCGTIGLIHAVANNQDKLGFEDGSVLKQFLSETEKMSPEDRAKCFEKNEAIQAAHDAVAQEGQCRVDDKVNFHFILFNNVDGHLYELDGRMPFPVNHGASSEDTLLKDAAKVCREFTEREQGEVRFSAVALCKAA
Chain of USP16 (Q9Y5T5 whole entry, looked up): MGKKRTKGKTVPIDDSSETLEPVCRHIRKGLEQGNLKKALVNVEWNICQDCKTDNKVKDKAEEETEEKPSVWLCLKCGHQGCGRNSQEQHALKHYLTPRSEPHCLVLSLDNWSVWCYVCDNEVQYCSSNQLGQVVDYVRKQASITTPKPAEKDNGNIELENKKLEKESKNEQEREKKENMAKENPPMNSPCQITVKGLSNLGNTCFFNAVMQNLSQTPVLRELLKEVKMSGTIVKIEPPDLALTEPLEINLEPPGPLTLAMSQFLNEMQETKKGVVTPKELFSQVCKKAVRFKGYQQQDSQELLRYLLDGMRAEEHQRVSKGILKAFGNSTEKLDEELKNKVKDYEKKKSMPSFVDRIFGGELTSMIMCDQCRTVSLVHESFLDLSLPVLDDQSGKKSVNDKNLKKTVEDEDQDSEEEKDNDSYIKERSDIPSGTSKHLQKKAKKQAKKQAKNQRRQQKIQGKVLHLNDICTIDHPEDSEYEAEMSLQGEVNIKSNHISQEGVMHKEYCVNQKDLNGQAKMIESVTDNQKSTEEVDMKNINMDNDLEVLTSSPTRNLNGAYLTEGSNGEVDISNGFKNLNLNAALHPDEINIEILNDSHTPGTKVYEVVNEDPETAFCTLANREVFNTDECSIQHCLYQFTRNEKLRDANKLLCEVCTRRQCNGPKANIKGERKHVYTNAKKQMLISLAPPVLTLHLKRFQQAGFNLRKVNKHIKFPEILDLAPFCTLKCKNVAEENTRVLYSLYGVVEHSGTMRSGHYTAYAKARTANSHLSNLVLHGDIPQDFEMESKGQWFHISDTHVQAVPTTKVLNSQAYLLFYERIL

O=C(CCl)N1CCc2[nH]c3ccccc3c2C1
inactive: [1] -0.206 | [3] -0.175 | [4] -0.319 | [6] -0.675 | [7] -0.893 | [8] -0.119 | [10] 0.191
active: [2] -1.05 | [5] -1.24 | [9] -1.46
